Source: PubChem
Only some compounds are listed: those with a hit (about 19% of all), similar ones and a draw of the others.
Pf growth 48h – inhibits P. falciparum growth in the first generation, 48 h; P. falciparum luciferase growth in erythrocytes, 48 h; Potency, µM (titrated, usually from 28.7 µM), most hits filed as inhibitors; 310,000 compounds, 5.9% hits; AID 504832
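Parasite viability was followed by luminescence of a genomically integrated firefly luciferase. Cultures held 0.1% parasitemia at 2% hematocrit (final), incubated under 5% CO2 at 37 C.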
Marburg entry inh – inhibitors of Marburg virus binding or cell entry | Marburg virus pseudotyped entry inhibition, cell reporter | Potency, µM (top dose mostly 37.8 µM), actives largely listed as inhibitors | 300,000 compounds, 1.8% hits | AID 540276; calls by dose curve; tested in HEK293 cells
Shiga toxin inh – blocks Shiga toxin action in Vero cells; Vero cells, Shiga toxin protein synthesis inhibition reporter; inhibition, % at 38.7 µM; 290,000 compounds, 9.2% hits; AID 2315; in the data active = inhibition mostly above about 28%, no sharp cut-off; inactive = mostly below about 43%
LASV entry inh – inhibitors of Lassa virus binding or cell entry. 300,000 compounds, 1.2% hits. Lassa virus pseudotype entry inhibition, cell reporter. Potency, µM (highest dose often 37.9 µM), most hits filed as inhibitors. AID 540256; calls by dose curve; tested in HEK293 cells; also: nearly all actives have a fitted effect of over 50% in size
Cycloheximide cs – counter-screen for Shiga toxin inhibitors: cycloheximide protein synthesis inhibition; cell reporter, cycloheximide protein synthesis inhibition counterscreen; max response, %; 300,000 compounds, 12% hits; AID 2314; in the data active = max response mostly above about 13%, no sharp cut-off; inactive = mostly below about 14%; also: read at 38.3 µM for the half of the compounds with a filed dose
Pf growth 96h – inhibits malaria parasite growth, 96 h. P. falciparum luciferase reporter growth, 96 h. Potency, µM (doses to about 28.7 µM), actives largely listed as inhibitors. 320,000 compounds, 6.9% hits. AID 504834
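Compounds incubated with erythrocytes infected by luciferase-expressing P. falciparum (2% hematocrit, 0.05% parasitemia final) for 96 hours, 37 C in 5% CO2. Growth inhibition scored as decreased luciferase luminescence.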
Large screens that a line does not name were inactive. Unless noted, calls follow the shape of the dose curve; as a rule, active = well fitted inhibition curve with a large enough effect; inconclusive = small, poorly fitted or top-dose-only effect, or another doubt; inactive = no such curve, though single readings can be large or run the other way.

C=CCn1c(O)c(C(CC)=NCC2CCCO2)c(=O)[nH]c1=O (stereo not given)	Pf growth 48h inconclusive, Pf growth 96h inconclusive
CS(=O)(=O)c1ccccc1-c1nc(-c2cccc(Cl)c2)no1	Pf growth 48h inconclusive, Marburg entry inh inconclusive
CNCCOc1ccccc1OC(C)C	Marburg entry inh inconclusive, Pf growth 96h 10µM
CCc1noc(C)c1C(=O)Nc1ccc(S(=O)(=O)N2CCCC(C)C2)cc1 (stereo not given)	Pf growth 48h inconclusive, Marburg entry inh inconclusive, Pf growth 96h inconclusive (no result: Shiga toxin inh, Cycloheximide cs)
O=[N+]([O-])c1cc2c(cc1/C=N/n1c(-c3ccccc3)n[nH]c1=S)OCO2	Shiga toxin inh 55, Cycloheximide cs 43
O=C(c1ccccc1)c1ccc(C(=O)N2CCN(c3ccc(F)cc3)CC2)o1	Pf growth 48h inconclusive, LASV entry inh inconclusive
CCO[C@H]1OC(C(=O)NCc2nc3ccccc3[nH]2)=C[C@@H](c2csc3ccccc23)[C@@H]1CCCO	Pf growth 48h 10µM, Pf growth 96h 10µM (no result: Marburg entry inh, LASV entry inh)
CSc1nncc(/C(C)=N/O)n1	none
CCc1[nH]nc(C(=O)N/N=C/c2ccncc2)c1C	Shiga toxin inh 50, Cycloheximide cs 24 (no result: Marburg entry inh, LASV entry inh)
CC(=O)c1ccccc1NC(=O)COC(=O)/C=C/c1ccc(C)o1	LASV entry inh inconclusive
CC1(C(=O)NCCOc2ccccc2Cl)CC1(Cl)Cl (stereo not given)	Marburg entry inh inconclusive, Pf growth 96h inconclusive
N#CC1=C(N)OC2=C(C(=O)CC(c3ccccc3)C2)C1c1ccc2c(c1)OCO2 (stereo not given)	LASV entry inh 13µM
C=CCn1c(=NC(=O)C2CCCCC2)sc2cc(NC(C)=O)ccc21	none (no result: Marburg entry inh, LASV entry inh)
COC(=O)c1ccc([C@@H]2C[C@H]3CN(Cc4cccnc4)C(=O)[C@]34CCCN24)cc1	Pf growth 48h inconclusive, Pf growth 96h 10µM
O=C(c1ccco1)N1CCN(C(=O)c2ccc(-c3cccc(C(F)(F)F)c3)o2)CC1	Pf growth 48h inconclusive, Marburg entry inh inconclusive, LASV entry inh 5.01µM (no result: Shiga toxin inh, Cycloheximide cs)
CCCn1c(=O)c2ccccc2n2c(SCc3nc4ccccc4s3)nnc12	Shiga toxin inh 142, Cycloheximide cs 31, Pf growth 96h 10µM
CC(=O)c1cc2c(cc1NC(=O)c1ccc(C)cc1)OCO2	none
COC(=O)c1sccc1NC(=O)NC1CCCCC1	Cycloheximide cs 47 (no result: Marburg entry inh, LASV entry inh)
O=C(Nc1ccc2c(c1)OCO2)C1CC(c2ccccc2O)=NO1 (stereo not given)	Marburg entry inh inconclusive, Cycloheximide cs active, Pf growth 96h inconclusive
CN(Cc1ccccc1)C1(CNC(=O)CCC(F)(F)F)Cc2ccccc2C1	Pf growth 96h 15µM (no result: Shiga toxin inh)
CCSc1cc(C)nc2c(-c3ccccc3)cnn12	Shiga toxin inh 69, Cycloheximide cs 52 (no result: Marburg entry inh, LASV entry inh)
O=C(Nc1ccc(N2CCOCC2)c(Cl)c1)c1ccc(F)cc1	Pf growth 48h inconclusive, Marburg entry inh inconclusive, Shiga toxin inh 18, Cycloheximide cs 31
CCN(CC)S(=O)(=O)c1ccc(N2CCOCC2)c(NC(=O)Cc2ccccc2F)c1	Pf growth 48h inconclusive, LASV entry inh inconclusive, Pf growth 96h inconclusive
CN(C)S(=O)(=O)N1CCN(c2ccc([N+](=O)[O-])c(NC3CC3)c2)CC1	Pf growth 48h 4.1µM, Pf growth 96h inconclusive
Cc1ccc(-c2nc(CS(=O)(=O)CC(=O)N3CCc4ccccc4C3)c(C)o2)cc1	Pf growth 96h 13µM (no result: LASV entry inh)
N/C(=N\N=C\c1ccc(O)c(O)c1)c1nonc1N	Shiga toxin inh 67, Cycloheximide cs 43 (no result: Marburg entry inh, LASV entry inh)
Cc1ccc(OCC(=O)Nc2nc(-c3ccc(Br)cc3)ns2)cc1C	none (no result: Pf growth 48h, Shiga toxin inh, Cycloheximide cs, Pf growth 96h)
COCCSc1ccccc1C(=O)Nc1ccc(Cl)cn1	none
COc1ccc(NC(=O)Nc2ccc3c(c2)OCO3)c(C)c1	Shiga toxin inh 82, Cycloheximide cs 66 (no result: Marburg entry inh, LASV entry inh)
COC(=O)[C@H](Cc1ccccc1)NS(=O)(=O)N[C@@H](Cc1ccccc1)C(=O)OC	none (no result: Marburg entry inh, Shiga toxin inh, LASV entry inh, Cycloheximide cs)
O=C(Nc1ccc(F)cc1)c1ccc(-n2cnnc2)cc1	none (no result: Pf growth 48h, Marburg entry inh, Shiga toxin inh, Cycloheximide cs, Pf growth 96h)
O=C(O)c1cc2c([nH]c1=O)CCCC2	none
COCCCNC(=O)c1ccc2c(c1)ncn2-c1ccc(C)cc1C	Pf growth 48h 11.7µM (no result: Marburg entry inh, LASV entry inh)
COc1cccc(NC(=O)c2ccc3c(c2)N(C)CCS3)c1	Shiga toxin inh 29, Cycloheximide cs 33, Pf growth 96h 7.4µM (no result: Marburg entry inh, LASV entry inh)
CC(=O)c1c(C)nc(-c2ccccc2)nc1NC(=O)C(C)C	none (no result: Pf growth 48h, Pf growth 96h)
O=c1c2cc(-c3ccccc3)sc2ncn1-n1cccc1	Marburg entry inh inconclusive, Shiga toxin inh 79, Cycloheximide cs 39 (no result: Pf growth 96h)
COc1ccc(/C=N/NC(=O)c2ccoc2C)cc1CN1CCN(c2ccc(F)cc2)CC1	Pf growth 48h 9.28µM, Shiga toxin inh 51.1, Cycloheximide cs 45.2, Pf growth 96h inconclusive (no result: Marburg entry inh, LASV entry inh)
O=[N+]([O-])c1ccccc1/C=C/C=N/n1c(-c2cc(-c3ccccc3)n[nH]2)n[nH]c1=S	none
COc1ccc([N+](=O)[O-])cc1NC(=O)c1csc(C)c1	Pf growth 48h inconclusive (no result: Marburg entry inh, LASV entry inh)
COc1ccc(/C=N/N2CCN(C3c4ccccc4-c4ccccc43)CC2)cc1OC	Marburg entry inh inconclusive, LASV entry inh inconclusive
CCN1C(=O)[C@@H]2[C@@H](c3ccc(-c4ccc(C(C)=O)cc4)c(OC)c3)N3CCCC[C@@]3(C(=O)OC)[C@@H]2C1=O	Pf growth 48h 2.94µM, Pf growth 96h 9.28µM (no result: Marburg entry inh, Shiga toxin inh, LASV entry inh, Cycloheximide cs)
FC(F)(F)c1nnc2c(Sc3ccccc3)nc3ccccc3n12	Cycloheximide cs 28
C=CCNC(=S)N1CCN(CCN=CC2=C(O)CC(c3ccco3)CC2=O)CC1 (stereo not given)	none (no result: Marburg entry inh, LASV entry inh, Pf growth 96h)
CCCOC(=O)CN1C(=O)c2ccc(C(=O)OCCC)cc2C1=O	none (no result: Pf growth 96h)
Cc1nonc1CN(C)C(=O)c1cc(COc2ccc(F)cc2Cl)on1	Marburg entry inh inconclusive, Shiga toxin inh 58, LASV entry inh inconclusive, Cycloheximide cs 46
CC(C)Oc1ncnc2c1[nH]c1ccccc12	Pf growth 48h inconclusive, Shiga toxin inh 39, Cycloheximide cs 30, Pf growth 96h inconclusive (no result: Marburg entry inh, LASV entry inh)
CN(C)S(=O)(=O)c1ccc(C(=O)NCC[N+]2(C)CCCCCC2)o1	Pf growth 48h inconclusive, Pf growth 96h 9.3µM (no result: Marburg entry inh, LASV entry inh)
COc1ccccc1-c1nc(CNC(=O)NC2CCCCC2)c(C)o1	none (no result: Pf growth 48h, Marburg entry inh, Shiga toxin inh, Cycloheximide cs, Pf growth 96h)
CCN(Cc1ccncc1)C(=O)Cc1cccs1	none (no result: Marburg entry inh, LASV entry inh)
C/C(=N\N=c1/scc(C)n1Cc1ccco1)c1cccc([N+](=O)[O-])c1	Marburg entry inh inconclusive, Cycloheximide cs 17.8, Pf growth 96h inconclusive
